Hit rate of the full screen: of about 320,000 compounds, about 2,100 (0.66%) were called active. Roughly 53% stayed inconclusive and do not appear here. The call rests on the fitted dose curve; in most records, active means well fitted inhibition curve with a large enough effect in the signal ratio, with a control signal flat (not every such curve was filed as active); inconclusive means small, poorly fitted or top-dose-only effect, or effect the other way, or a change in a side signal; inactive means flat fitted curve, though single readings scatter; the % refers to the signal ratio. Only a selection was taken, and actives are over-represented in it overall.

The text below walks through data of PubChem BioAssay AID2685 (National Center for Advancing Translational Sciences (NCATS), 2010).
Potency means the concentration at half of the fitted maximal effect.

The nature of this assay: qHTS Assay for Lipid Storage Modulators in Drosophila S3 Cells.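 On cell number change: cells counted by Cell Tracker Red CMTPX staining in the red channel.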 On lipid storage change, negative = inhibition: on the % scale 0 is the no-effect control and ±100 the full control effect. As to conditions: BODIPY lipid droplet fluorescence, 18-24 h, cells fed with added oleic acid; cell number change: measured here: cell count max response; series mostly up to 46.1 µM; lipid storage change, negative = inhibition: at the top concentration. A digest of the protocol:
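Laser-scanning cytometry quantifies lipid droplet accumulation (500–530 nm total intensity; droplet/cell object ratio) in oleic acid-fed (400 uM added) Drosophila S3 cells treated with a concentration series. 20 uM Triacsin C defined 100% inhibition.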
Turning to `Cc1cccc(C)c1OCC1CNC(=O)O1` (configuration not stated), the molecule was called inactive and the cell number change came to 9.47%. Take `c1ccc(CNc2nc(NCc3ccccc3)c3ccccc3n2)cc1`: the Potency was 16.4 µM (active) and the cell number change is -9.51%. `CCOC(=O)CSc1ccc(S(=O)(=O)N2CCCCC2)cc1[N+](=O)[O-]`: the “lipid storage change, negative = inhibition” value was 11.2% (inactive) and the cell number change was 12.9%. The corresponding values for `CCc1ccc(/C=C(\C)C(=O)c2c(C)cc(C)[nH]c2=O)cc1` are 3.7% (inactive) and -0.605%.

Consider `N=c1c(C(=O)NCCc2ccccc2)cc2c(=O)n3ccccc3nc2n1Cc1ccco1`, for which the Potency was 0.82 µM (active) and the cell number change was found to be -1.35%. As for `CC(=O)c1nnn(-c2ccccc2C#N)c1C`, the “lipid storage change, negative = inhibition” value was -0.571% (inactive) and the cell number change was 25.6%. The corresponding values for `CC(=O)Nc1ccc(S(=O)(=O)N2CCCC2)cc1` are -4.71% (inactive) and 12.4%. Take `O=C(COC(=O)c1nc(Cl)c(Cl)c(Cl)c1Cl)NCc1ccccc1`: the “lipid storage change, negative = inhibition” value was -15.2% (inactive) and the cell number change was -8.84%.

In the case of `COc1ccc(N(CC(=O)NCc2ccco2)S(=O)(=O)c2ccccc2)cc1`, the “lipid storage change, negative = inhibition” value was -11.1% (inactive) and the cell number change turned out to be 3.25%.

For the molecule `COc1ccccc1CNC(=O)CN(C)S(=O)(=O)c1ccc2c(c1)c(=O)n(C)c(=O)n2C`, the Potency is 9.2 µM (active). `COc1ccc(-c2nnnn2C)cc1S(=O)(=O)NCc1ccccc1`: the “lipid storage change, negative = inhibition” value is 7.78% (inactive) and the cell number change was found to be -12.1%. Taken in the same sequence, the figures for `Cc1ccc(C)c(N2CCN(C(=O)Nc3ccc4c(c3)N(C)C(=O)CS4)CC2)c1` were 6.34% (inactive) and -6.47%. Take `CC(=O)C1=C(O)C(=O)N(CCN2CCOCC2)C1c1ccccc1` (configuration not stated): the Potency was 20.6 µM (active) and the cell number change was 1.7%. The corresponding values for `COc1cc(C(=O)NCc2nnc(SCC(=O)Nc3cccc(C(F)(F)F)c3)o2)cc(OC)c1OC` are 9.2 µM (active) and -27.5%. Turning to `Cc1ccc(C(=O)OCC(=O)NCCC2=CCCCC2)cc1N`, the “lipid storage change, negative = inhibition” value is 1.1% (inactive).

For `O=C1Nc2ccccc2N(O)N1c1cc(-c2ccccc2Cl)no1`, the molecule was classed as inactive. Turning to `CC(C)=C1C2CCC1C(C(=O)NCc1ccccc1)C2C(=O)O` (configuration not stated), the Potency is 25.9 µM (active) and the cell number change is -4.67%.

As for `COc1cccc(CN2CC(C(=O)NCCCn3cccn3)CCC2=O)c1` (configuration not stated), the “lipid storage change, negative = inhibition” value was -17.1% (inactive) and the cell number change amounted to 0.348%.

As to `CCOc1ccc(N(CC(=O)NC2CCCC2)S(=O)(=O)c2ccccc2)cc1`, the Potency is 2.59 µM (active) and the cell number change was -7.14%. On to `O=C(O)c1ccc(-c2nnc(-c3cccc(Br)c3)o2)cc1`, for which the outcome was inactive and the cell number change was 12.2%. The corresponding values for `CCOc1cc(C(c2c(C)[nH][nH]c2=O)c2c(C)[nH][nH]c2=O)ccc1OS(=O)(=O)c1ccc(C)cc1` are “inactive” and 16%. On to `Cc1ccc(C)c(/C=C2\CCn3c2nc2cc(C(=O)O)ccc2c3=O)c1`, for which the “lipid storage change, negative = inhibition” value was -0.517% (inactive) and the cell number change was 6.53%. The corresponding values for `O=C(C(c1ccccc1)c1ccccc1)N1CC[C@@]2(O)CCCC[C@H]2C1` are -7.45% (inactive) and -2.81%. On to `Cc1ccc(S(=O)(=O)NC(CC(=O)n2nc(C)cc2C)c2ccccc2)cc1` (configuration not stated), for which the outcome was inactive. Same read-out and setting: next, `COC(=O)c1ccc(NS(=O)(=O)c2ccc(OC)cc2)cc1`: “inactive”. Take `COc1ccc(NC(=O)C2=CC(c3ccco3)=NS(=O)(=O)N2C)cc1`: the outcome was inactive and the cell number change amounted to 15%. With `CCCCCNC(=O)c1cccnc1SCC(=O)Nc1ccccc1OC`, the result was inactive and the cell number change is -0.809%.

In the case of `CN(CC(=O)Nc1ccccc1F)S(=O)(=O)c1ccc2c(c1)n(C)c(=O)c(=O)n2C`, the “lipid storage change, negative = inhibition” value was -11.1% (inactive) and the cell number change amounted to 1.35%.

Regarding `CN(Cc1cccc(Cl)c1)C(=O)C1CSC2(C)CCC(=O)N12` (configuration not stated), the “lipid storage change, negative = inhibition” value is -14.7% (inactive) and the cell number change worked out at 2.85%. As for `COc1ccc(NS(=O)(=O)c2ccc(N)c(C(=O)O)c2)cc1`, the Potency was 20.6 µM (active) and the cell number change is 1.73%. As to `Cc1ccc(NC(=O)CN(C)S(=O)(=O)c2ccc3c(c2)n(C)c(=O)c(=O)n3C)c(C)c1`, the “lipid storage change, negative = inhibition” value was 17.5% (inactive) and the cell number change came to 25.1%. The corresponding values for `CCc1ccc(CN2CCCC(CCC(=O)N3CCN(c4ccccn4)CC3)C2)o1` (configuration not stated) are 9.3% (inactive) and 5.55%. For the molecule `O=C(CCCN1C(=O)/C(=C/c2cccs2)SC1=S)NNC(=O)c1ccccc1O`, the Potency is 6.51 µM (active) and the cell number change came to -24.1%. As for `COc1cccc(NC(=O)CN(C)C(=O)C(C)Sc2ccccc2)c1` (configuration not stated), the lipid storage change, negative = inhibition is 4.76% [at 0.0737 µM] (inactive). In the case of `N#C/C(C(=O)Oc1ccccc1)=C1\C=Cc2ccccc2N1`, the “lipid storage change, negative = inhibition” value is -11.1% (inactive) and the cell number change was -1.92%.

Consider `Cc1cc(OCC(=O)NCc2nc(-c3ccccc3)no2)c(C)cc1Br`, for which the molecule was called inactive and the cell number change was 8.52%. With `Cc1cc(CN2CCCC(N3CCc4ccccc4C3)C2)cc(C)c1O` (configuration not stated), the “lipid storage change, negative = inhibition” value was 15.7% (inactive) and the cell number change is -2.22%.

On to `Cc1ccc2[nH]c(=O)c(CN(CC3CCCO3)C(=S)Nc3ccccc3)cc2c1` (configuration not stated), for which the “lipid storage change, negative = inhibition” value is 13.6% (inactive) and the cell number change is -9.29%. With `CC(=O)NC(c1ccc(C(C)C)cc1)c1ccc2cccnc2c1O` (configuration not stated), the outcome was inactive.

In the case of `CC(=O)c1cccc(NC(=O)CSc2nnc(-c3ccncc3)o2)c1`, the call was inactive and the cell number change was found to be 13.1%. On to `Cc1noc(C)c1COc1ccc(C(=O)NCC2CCCO2)cc1` (configuration not stated), for which the molecule was called inactive and the cell number change is -13.5%. Regarding `COc1ccc2ccccc2c1/C=N/NC(=O)c1ccc([N+](=O)[O-])cc1`, the “lipid storage change, negative = inhibition” value was -10.6% (inactive) and the cell number change was found to be -15.8%.

On to `COc1ccc(C2/C=C\CN(S(=O)(=O)/C=C/c3ccccc3)[C@H](Cc3ccccc3)C(=O)N2Cc2ccc(F)cc2)cc1` (some centres not stated), for which the molecule was classed as inactive and the cell number change came to 2.68%.

Regarding `O=c1[nH]c(N2CCCCCC2)nc2ncn(Cc3ccccc3)c12`, the “lipid storage change, negative = inhibition” value is -2.2% (inactive) and the cell number change is 7.21%. As to `O=C(COc1cccc(-n2cnnn2)c1)Nc1ccccc1`, the “lipid storage change, negative = inhibition” value was -13.1% (inactive) and the cell number change is -12.3%.

Consider `Cc1[nH]c2ccccc2c1C(c1ccccn1)N1CCC(C(N)=O)CC1` (configuration not stated), for which the “lipid storage change, negative = inhibition” value is 10.3% (inactive) and the cell number change was -13.7%. Taken in the same sequence, the figures for `O=C(NCCN1CCOCC1)c1cccn2c(=O)c3c4c(sc3nc12)CCCC4` were 15.8% (inactive) and -12.5%.
